# About 2,100 (0.66%) of roughly 320,000 compounds were called active. Inconclusive results (about 53%) are left out. Calls come from the whole dose curve; as a rule, active = well fitted inhibition curve with a large enough effect in the signal ratio, with a control signal flat (not every such curve was filed as active); inconclusive = small, poorly fitted or top-dose-only effect, or effect the other way, or a change in a side signal; inactive = flat fitted curve, though single readings scatter; the % refers to the signal ratio. What follows is part of a selection rich in actives, with near analogues and random picks from the rest.
# Assay: qHTS Assay for Lipid Storage Modulators in Drosophila S3 Cells;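 for cell number change: cells counted by Cell Tracker Red CMTPX staining in the red channel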; for lipid storage change, negative = inhibition: % is set by controls: 0 for no effect and ±100 for the full control effect
# Details: BODIPY lipid droplet fluorescence, 18-24 h, cells fed with added oleic acid; cell number change: measured here: cell count max response; series mostly up to 46.1 µM
# Method in brief: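 Drosophila S3 cells got compounds at several concentrations plus oleic acid (400 uM solution). Laser-scanning cytometry with 488 nm excitation read lipid droplets at 500-530 nm and cells at 575-640 nm. Percent activity was relative to 20 uM Triacsin C.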
# Potency is the fitted concentration of half-maximal effect.
SMILES,Potency,cell number change [%],"lipid storage change, negative = inhibition"
CCOc1ccccc1OCC(=O)Oc1ccc(C)c(C)c1,inactive,18.7,
CC1CC1C(=O)N(C)CC(=O)Nc1cccc(F)c1 (stereo not drawn),,-4.04,-4.95% [at 0.0737 µM] (inactive)
COC(=O)c1c(SCC(=O)Nc2ccc(C)cc2)nc(=O)[nH]c1C,inactive,11,
CN1/C(=C\C(=O)Nc2ccc(F)cc2)C(C)(C)c2ccccc21,inactive,-24.5,
O=C(NCCNC1CCCCC1)c1ccco1,inactive,17.5,
COc1ccc(-c2ccc(SCC(=O)N3c4ccccc4CC3C)nn2)cc1OC (stereo not drawn),inactive,,
CCC(C)c1ccc(S(=O)(=O)N2CCN3CCCC3C2)cc1 (stereo not drawn),inactive,-6.32,
CCOC(=O)N1CCN(CC(O)COc2ccc3c(c2)CCC3)CC1 (stereo not drawn),inactive,-3.83,
CCCCn1c(N)c(N(CC(C)C)C(=O)c2cnccn2)c(=O)[nH]c1=O,inactive,-16.5,
COc1ccc(CSc2nnc(C)s2)cc1F,inactive,9.99,
CCOC(=O)c1cc(-c2ccccc2)n(Cc2cc(CC)no2)n1,18.4 µM (active),-3.23,
CCN(c1ccccc1)S(=O)(=O)c1cc([N+](=O)[O-])ccc1N,inactive,7.82,
Cc1ccc(C(=O)c2oc3nc(C)cc(C)c3c2N)cc1,inactive,-19,
CCC(=O)Nc1ccc(NC(=O)c2ccco2)c(OC)c1,inactive,16,
COc1ccc(/C=C2/Sc3ccc(C(=O)N4CCc5ccccc5C4)cc3NC2=O)cc1,inactive,0.0626,
Cc1cc(C)n(CCCN2C(=O)c3cccc4cccc(c34)C2=O)n1,inactive,,
O=C(/C=C/c1cccnc1)c1ccc([N+](=O)[O-])cc1,inactive,10.1,
CCOC(=O)N=S(N)(=O)c1ccc(Cl)cc1 (stereo not drawn),inactive,-0.647,
O=S(=O)(Nc1ccc(-c2nc3ccccc3o2)cc1)c1ccccc1,inactive,-16.6,
O=C(Nc1ccccc1NC(=O)c1ccco1)c1ccccc1,1.46 µM (active),-10,

SMILES,Potency,cell number change [%],"lipid storage change, negative = inhibition"
Cc1c(C(=O)NC(C)C)c(-c2ccccc2)nn1-c1ccccc1,inactive,-7.38,
CCCc1cc(=O)oc2c(C)c(OCC(=O)NCCN3CCOCC3)ccc12,inactive,19.4,
O=C(CN1CCOC1=O)N1CCCC(N2CCN(c3cccc(C(F)(F)F)c3)CC2)C1 (stereo not drawn),inactive,-10.2,
COc1ccc(Cl)cc1NC(=O)CN(C)CC(=O)Nc1ccccc1-c1ccccc1,inactive,22.9,
Cc1ccc(Cn2nnc3c(=O)[nH]c(C4CCN(S(=O)(=O)c5ccc(F)cc5)CC4)nc32)cc1,inactive,8.95,
COc1ccc(OC)c(NC(=O)CCN2CCN(Cc3ccccc3)CC2)c1,inactive,-0.977,
COC(=O)CNC(=O)C1CCN(S(=O)(=O)c2cnc[nH]2)CC1,0.326 µM (active),-7.96,
O=C(NCC1CCCO1)c1ccc2c(c1)C(=O)N(C1CCCCC1)C2=O (stereo not drawn),inactive,2.66,
CC(C)OCCCNc1nc(-c2ccccc2)nc2ccccc12,inactive,-18,
COc1cccc(-c2cc(C(=O)Nc3cccnc3)c3ccccc3n2)c1,8.2 µM (active),,
CC(c1ccc(O)cc1)(c1ccc(O)cc1)c1ccc(CCBr)cc1,inactive,-16,
Cc1ccc(SCc2cc(=O)n3ccsc3n2)c(C)c1,inactive,-12.5,
Oc1ccc(Br)cc1/C=N/N1CCN(Cc2cccc3ccccc23)CC1,inactive,17,
CCOCCn1c(N2CCCC2)nc2c1c(=O)n(C)c(=O)n2C,inactive,-1.35,
COc1ccc(C(=O)CSc2nnnn2Cc2ccccc2)cc1,inactive,14.6,
CCOC(=O)N1CCN(C(=O)CCCCCn2c(=S)[nH]c3ccsc3c2=O)CC1,inactive,6.09,
Cc1cc(NC(=O)CCC(=O)N(CC(=O)NCC2CCCO2)c2ccccc2C)no1 (stereo not drawn),inactive,5.33,
O=C(Nc1ccc(Cl)c(S(=O)(=O)N2CCCCC2)c1)c1ccco1,0.291 µM (active),11.9,
CCN(CC)CCCN1C(=O)C2C(C(=O)Nc3ccc(C(C)C)cc3)C3C=CC2(O3)C1C(=O)NC1CCCCC1 (stereo not drawn),16.4 µM (active),8.06,
Cc1ccc(/C=N/NC(=O)Cc2c(F)cccc2Cl)s1,inactive,13.4,

SMILES,Potency,cell number change [%],"lipid storage change, negative = inhibition"
Cc1ccc(S(=O)(=O)Nc2ccc3nc(C)sc3c2)c(C)c1,10.3 µM (active),24.9,
CC(C)(C)c1ccc(OCc2nnc(SCC(N)=O)n2N)cc1,inactive,,
CCC1CCCCN1C(=O)CSc1nnc(CNC(=O)c2cc(OC)c(OC)c(OC)c2)o1 (stereo not drawn),inactive,,
CC(C)c1ccc(CNCCCSc2ncccn2)cc1,inactive,-5.03,
O=C(c1ccncc1)N1CCN(C2CCCCC2)CC1,inactive,9.31,
O=[N+]([O-])c1cnc2ccccc2c1,inactive,16.2,
Cn1ccs/c1=N\C(=O)Nc1cccc(Cl)c1,inactive,1.31,
Cc1[nH]n(-c2ccc(Cl)cc2)c(=O)c1N=Nc1cccnc1,inactive,8.32,
O=C(c1ccco1)N(Cc1ccc(Cl)cc1)C1CCS(=O)(=O)C1 (stereo not drawn),inactive,5.9,
O=C(Nc1cccc(Cl)c1)Nc1ccon1,inactive,-26.2,
Cc1csc(NC(=O)c2cccc(Cn3nc(C)c(Br)c3C)c2)n1,inactive,-7.75,
C/C(=N/Nc1ccc([N+](=O)[O-])cc1)c1c[nH]c2ccccc12,4.11 µM (active),-24.9,
COc1ccc(Nc2ccc([N+](=O)[O-])cn2)cn1,16.4 µM (active),-5.41,
O=S(=O)(N/N=C\C=C\c1ccccc1)c1ccc(Cl)cc1,11.6 µM (active),-34.4,
C=CCOc1ccc(-c2nc3c(c(=O)[nH]c(=O)n3Cc3ccccc3)n2CCCOC)cc1,inactive,4.84,
CCc1ccc(NC(=O)C2=CC(c3ccc(OC)cc3)=NS(=O)(=O)N2C)cc1,10.3 µM (active),-11.3,
CC(C)C(C(=O)NCC1CCCO1)N(C(=O)CNS(=O)(=O)c1ccccc1)c1ccc(F)cc1 (stereo not drawn),inactive,10.5,
O=C(Cn1c(C(F)(F)F)nc2ccccc21)N=Nc1c(O)[nH]c2ccc(Br)cc12,inactive,,
COc1ccc(NC(=O)NC2CCCCCCC2)c(OC)c1,inactive,-0.578,
CCOc1cc(C2C(C#N)=C(N)SC(N)=C2C#N)ccc1OCCN1CCOCC1,inactive,,

# Reference: PubChem BioAssay AID2685 (National Center for Advancing Translational Sciences (NCATS), 2010)
